± gives the standard deviation of the averaged measurements. In all, about 1,600 compounds were measured (“normalized growth (OD600, IQM-normalized) in LPM”: median about 1, lowest 2% from about 0.014 on). The sample as a whole holds a higher share of the lowest values than the screen did.

Normalized growth data for 76 compounds are collected here from the supplement of paper PMC6331611.

The test concerns Salmonella enterica serovar Typhimurium SL1344. Kind of test: normalized growth (OD600, IQM-normalized) in LPM (fraction of plate interquartile mean); higher = more bacterial growth (less inhibition). The note with it: LPM pH 5.8; 10 µM; 16 h.
Compound `Oc1ccc(OCc2ccccc2)cc1` gave a normalized growth of 0.91 ± 0.11. In the case of `CCCCCCCCCCCCCCCCCCCCCCO` it was 1.11 ± 0.1; in that of `Cc1cnc(C(=O)O)c[n+]1[O-]`, 0.993 ± 0.078. Turning to `CCC1=C(C)CN(C(=O)NCCc2ccc(S(=O)(=O)NC(=O)N[C@H]3CC[C@H](C)CC3)cc2)C1=O`, the normalized growth came to 0.926 ± 0.053. In the case of `CN(C/C=C/c1ccccc1)Cc1cccc2ccccc12` it was 0.885 ± 0.019; in that of `CC(S)C(=O)NCC(=O)O` (stereo unspecified), 0.982 ± 0.071; in that of `C=C1c2c(Cl)ccc(O)c2C(=O)C2=C(O)[C@]3(O)C(=O)C(C(N)=O)=C(O)[C@@H](N(C)C)[C@@H]3[C@@H](O)[C@H]12.O=C(O)c1cc(S(=O)(=O)O)ccc1O`, 0.0199 ± 0.00036. For the compound `C[C@@H](O)CN(CCN(C[C@@H](C)O)C[C@@H](C)O)C[C@@H](C)O`, the normalized growth came to 1.17 ± 0.054. `CC(C)c1nc(N(C)S(C)(=O)=O)nc(-c2ccc(F)cc2)c1/C=C/[C@@H](O)C[C@@H](O)CC(=O)O` gave a normalized growth of 1.03 ± 0.097. In the case of `CC[C@H](C)[C@H](N)C1=N[C@H](C(=O)N[C@@H](CC(C)C)C(=O)N[C@H](CCC(=O)O)C(=O)N[C@H](C(=O)N[C@H]2CCCCNC(=O)[C@H](CC(N)=O)NC(=O)[C@@H](CC(=O)O)NC(=O)[C@H](Cc3cnc[nH]3)NC(=O)[C@@H](Cc3ccccc3)NC(=O)[C@H]([C@@H](C)CC)NC(=O)[C@@H](CCCN)NC2=O)[C@@H](C)CC)CS1` it was 1.06 ± 0.043; in that of `CC(=O)Nc1cccc(O)c1`, 1.02 ± 0.014; in that of `CO[C@H]1C[C@@H]2CC[C@@H](C)[C@@](O)(O2)C(=O)C(=O)N2CCCC[C@H]2C(=O)O[C@H]([C@H](C)C[C@@H]2CC[C@@H](O)[C@H](OC)C2)CC(=O)[C@H](C)/C=C(\C)[C@@H](O)[C@@H](OC)C(=O)[C@H](C)C[C@H](C)/C=C/C=C/C=C/1C`, 0.964 ± 0.048. In the case of `CC(C)[C@H](NC(=O)[C@H](CC(=O)O)NC(=O)[C@H](CCCCN)NC(=O)[C@@H](N)CCCN=C(N)N)C(=O)N[C@@H](Cc1ccc(O)cc1)C(=O)O` it was 0.991 ± 0.011. In the case of `CC(=O)OCC(=O)[C@@]1(O)CC[C@H]2[C@@H]3CCC4=CC(=O)C=C[C@]4(C)[C@@]3(Cl)[C@@H](Cl)C[C@@]21C` it was 0.894 ± 0.024; in that of `COc1ccc2cc(C(C)C(=O)O)ccc2c1` (stereo unspecified), 1.07 ± 0.032; in that of `CO/N=C1\CN(c2nc3c(cc2F)c(=O)c(C(=O)O)cn3C2CC2)CC1CN` (stereo unspecified), 0.0206 ± 0.00035.

The compound `CC1(C)O[C@@H]2C[C@H]3[C@@H]4C[C@H](F)C5=CC(=O)C=C[C@]5(C)[C@H]4[C@@H](O)C[C@]3(C)[C@]2(C(=O)CO)O1` displayed a normalized growth of 0.921 ± 0.042. With `CC(=O)Nc1c(I)cc(I)c(C(=O)O)c1I` the figure was 0.949 ± 0.12; with `CC(=O)Oc1cccc(C)c1` [meta-CRESYL ACETATE], 0.995 ± 0.048; with `C[C@H]1O[C@H](O[C@H]2[C@H](O)[C@@H](O)[C@@H](O[C@H]3[C@H](O)[C@@H](O)C(O)O[C@@H]3CO)O[C@@H]2CO)[C@H](O)[C@@H](O)[C@@H]1N[C@H]1C=C(CO)[C@@H](O)[C@H](O)[C@H]1O` (stereo partly specified), 1.07 ± 0.011.

The compound `CC(=O)NCCCCCC(=O)O` gave a normalized growth of 1.11 ± 0.034. With `CCOC(=O)CCC(=O)O[C@H]1[C@H](O[C@@H]2[C@@H](C)[C@H](O[C@H]3C[C@@](C)(OC)[C@@H](O)[C@H](C)O3)[C@@H](C)C(=O)O[C@H](CC)[C@@](C)(O)[C@H](O)[C@@H](C)C(=O)[C@H](C)C[C@@]2(C)O)O[C@H](C)C[C@@H]1N(C)C` the figure was 1.14 ± 0.045; with `CCOC(=O)COc1ccc2c(=O)cc(-c3ccccc3)oc2c1`, 1.01 ± 0.035; with `CC(=O)N(CC(O)CO)c1c(I)c(C(=O)NCCO)c(I)c(C(=O)NCC(O)CO)c1I` (stereo unspecified), 1.05 ± 0.036. Regarding `Cc1c(OCC(F)(F)F)ccnc1C[S@@+]([O-])c1nc2ccccc2[nH]1`, the normalized growth stood at 0.967 ± 0.085. With `OCc1ccccc1O` the figure was 1.05 ± 0.04; with `OCCN1C[C@H](O)[C@@H](O)[C@H](O)[C@H]1CO`, 0.993 ± 0.016; with `C[C@@H]1CC2C3C[C@H](F)C4=CC(=O)C=C[C@]4(C)[C@@]3(F)[C@@H](O)C[C@]2(C)[C@@]1(O)C(=O)COC(=O)C(C)(C)C` (stereo partly specified), 1.04 ± 0.12. With `CC1(C)S[C@@H]2[C@H](NC(=O)[C@H](C(=O)O)c3ccsc3)C(=O)N2[C@H]1C(=O)O` the figure was 1.01 ± 0.022; with `CS(=O)(=O)c1ccc([C@@H](O)[C@@H](CO)NC(=O)C(Cl)Cl)cc1`, 0.934 ± 0.078. `Cc1cc2nc3c(=O)[nH]c(=O)nc-3n(CC(O)C(O)C(O)COP(=O)(O)O)c2cc1C` (stereo unspecified): the normalized growth amounted to 0.822 ± 0.056. With `CC(C)(O)c1ccccc1CC[C@@H](SCC1(CC(=O)O)CC1)c1cccc(/C=C/c2ccc3ccc(Cl)cc3n2)c1` the figure was 1 ± 0.023; with `N=C(N)c1ccc(N=NNc2ccc(C(=N)N)cc2)cc1`, 0.766 ± 0.035. `COc1c(N2C[C@@H]3CCCN[C@@H]3C2)c(F)cc2c(=O)c(C(=O)O)cn(C3CC3)c12` returned a normalized growth of 0.0131 ± 0.0045. With `O=C([O-])[C@H]1/C(=C/CO)O[C@@H]2CC(=O)N21.[Li+]` the figure was 1.12 ± 0.076; with `CC(NCCC(c1ccccc1)c1ccccc1)c1ccccc1` (stereo unspecified), 0.976 ± 0.038; with `CC1(C)[C@@H](O)CC[C@]2(C)[C@H]3C(=O)C=C4[C@@H]5C[C@@](C)(C(=O)O)CC[C@]5(C)CC[C@@]4(C)[C@]3(C)CC[C@@H]12`, 0.906 ± 0.073. With `CCC/C=C\C=C/C(=O)N[C@@H](CC(N)=O)C(=O)NC(CC(N)=O)C(=O)N[C@@H](C(=O)N[C@H](CCCN)C(=O)N[C@@H](C(=O)N[C@@H](C(=O)N[C@@H](C(=O)N[C@H](C(=O)N[C@@H](Cc1ccccc1)C(=O)N[C@H](CCCN)C(=O)NC(C(=O)N[C@H](C(=O)NC(C(=O)NCC(=O)N[C@@H](CC(C)C)C(=O)N[C@H](C)C(=O)NC(C(=O)O)C1CCC(O)C(Cl)C1)C1CCC(O)CC1)[C@H](C)O)C1CCC(O)CC1)[C@H](C)O)C1CCC(O)CC1)C1CCC(O)CC1)[C@H](C)O)C1CCC(O)CC1` (stereo partly specified) [RAMOPLANIN [A2 shown; 2mM]] the figure was 1.31 ± 0.07; with `COc1c(N2CCNC(C)C2)c(F)cc2c(=O)c(C(=O)O)cn(C3CC3)c12` (stereo unspecified), 0.0158 ± 0.0074; with `C#CC1(O)CC[C@H]2[C@@H]3CCC4=CC(=O)CC[C@@H]4[C@H]3CC[C@@]21CC` (stereo partly specified), 0.941 ± 0.024. With `C=C1c2cccc(O)c2C(=O)C2=C(O)[C@]3(O)C(=O)C(C(N)=O)=C(O)[C@@H](N(C)C)[C@@H]3[C@@H](O)[C@H]12` the figure was 0.0154 ± 0.00028; with `CC(=O)c1ccc2c(c1)N(CCCN1CCN(CCO)CC1)c1ccccc1S2`, 0.869 ± 0.053.

Compound `C=C(NC(=O)C(=C)NC(=O)c1csc(C2=N[C@@H]3c4csc(n4)[C@H]4NC(=O)c5csc(n5)[C@H]([C@](C)(O)[C@@H](C)O)NC(=O)[C@H]5CSC(=N5)/C(=C/C)NC(=O)[C@H]([C@@H](C)O)NC(=O)c5csc(n5)[C@]3(CC2)NC(=O)[C@H](C)NC(=O)C(=C)NC(=O)[C@H](C)NC(=O)[C@H]([C@@H](C)CC)N[C@@H]2C=Cc3c([C@H](C)O)cc(nc3[C@H]2O)C(=O)O[C@@H]4C)n1)C(N)=O` registered a normalized growth of 1 ± 0.09. With `CO[C@H]1/C=C/O[C@@]2(C)Oc3c(C)c(O)c4c(O)c(c(/C=N/N5CCN(C)CC5)c(O)c4c3C2=O)NC(=O)/C(C)=C\C=C\[C@H](C)[C@H](O)[C@@H](C)[C@@H](O)[C@@H](C)[C@H](OC(C)=O)[C@@H]1C` the figure was 0.0102 ± 0.00021. With `O=C(N[C@H](CO)[C@H](O)c1ccc([N+](=O)[O-])cc1)C(Cl)Cl` the figure was 0.0146 ± 0.00075; with `Nc1ncn([C@@H]2O[C@H](CO)[C@@H](O)[C@H]2O)c(=O)n1`, 0.0134 ± 0.00024. With `COc1ccc(CN(CCN(C)C)c2ncccn2)cc1` the figure was 1.11 ± 0.038; with `O=C1c2cccc(O)c2C(=O)c2c(O)cccc21`, 0.827 ± 0.05.

In turn, `CCOC(=O)c1ccc(O)cc1` showed a normalized growth of 1.02 ± 0.045. For `C=CCCCCCCCCC(=O)[O-].C=CCCCCCCCCC(=O)[O-].[Zn+2]`, the normalized growth was found to be 1.15 ± 0.041. For the compound `CC[C@H](c1ccc(O)cc1)[C@@H](CC)c1ccc(O)cc1`, the normalized growth turned out to be 1.13 ± 0.018. In the case of `Cl.N=C(N)NCCC[C@H](N)C(=O)O` it was 1 ± 0.042; in that of `CC1=CC(=O)c2ccccc2C1=O`, 0.984 ± 0.017. In the case of `CO[C@@]1(NC(=O)C(C(=O)O)c2ccc(O)cc2)C(=O)N2C(C(=O)O)=C(CSc3nnnn3C)CO[C@@H]21` (stereo partly specified) it was 0.993 ± 0.045; in that of `CC1(C)S[C@@H]2[C@H](N3C(=O)[C@@H](c4ccccc4)NC3(C)C)C(=O)N2[C@H]1C(=O)O`, 0.976 ± 0.053; in that of `CO[C@@]1(NC(=O)CSCC#N)C(=O)N2C(C(=O)O)=C(CSc3nnnn3C)CS[C@@H]21`, 0.957 ± 0.052. In the case of `C=COCC(F)(F)F`, the normalized growth came out at 0.991 ± 0.044.

On to `O=C(Nc1ccccc1)OCC(CN1CCCCC1)OC(=O)Nc1ccccc1` (stereo unspecified), for which the normalized growth was determined as 0.903 ± 0.047. With `C[C@H]1COc2c(C3(N)CC3)c(F)cc3c(=O)c(C(=O)O)cn1c23` the figure was 0.008373 ± 7.5e-05. In the case of `C[C@H]1O[C@@H](n2cc(F)c(=O)[nH]c2=O)[C@H](O)[C@@H]1O` it was 0.412 ± 0.11; in that of `CC(=O)OCC[N+](C)(C)C`, 1.05 ± 0.023; in that of `CC(=O)OCC(=O)[C@@]1(O)CC[C@H]2[C@@H]3CCC4=CC(=O)CC[C@]4(C)[C@@]3(F)[C@@H](O)C[C@@]21C`, 1.09 ± 0.11. On to `C[C@@H]1CN(c2c(F)c(N)c3c(=O)c(C(=O)O)cn(C4CC4)c3c2F)C[C@H](C)N1`, for which the normalized growth is 0.0193 ± 0.0046.

`Oc1ccc(Cl)c2cccnc12` yielded a normalized growth of 0.847 ± 0.037.

Regarding `Nc1ccn([C@@H]2O[C@H](CO)[C@@H](O)[C@@H]2O)c(=O)n1`, the normalized growth was 1.01 ± 0.067. With `O=C(O)CCC(=O)OC[C@@H](NC(=O)C(Cl)Cl)[C@H](O)c1ccc([N+](=O)[O-])cc1` the figure was 0.014 ± 0.00072; with `Cc1cccc(C)c1NC(=O)c1ccccc1C(=O)O`, 1.15 ± 0.12; with `CSCC[C@H](NC(=O)[C@H](Cc1c[nH]c2ccccc12)NC(=O)CCNC(=O)OC(C)(C)C)C(=O)N[C@@H](CC(=O)O)C(=O)N[C@@H](Cc1ccccc1)C(N)=O`, 1.09 ± 0.026. With `Clc1ccccc1CN1CCc2sccc2C1` the figure was 1.02 ± 0.037; with `CCCCCCOc1ccccc1C(N)=O`, 1.01 ± 0.048; with `CC(=O)OC/C=C(C)/C=C/C=C(C)/C=C/C1=C(C)CCCC1(C)C`, 0.905 ± 0.06. In the case of `O=C(O)C[C@H](O)C[C@H](O)/C=C/c1c(C2CC2)nc2ccccc2c1-c1ccc(F)cc1` it was 1.19 ± 0.13. `COC(=O)/C=C/C(=O)OC` displayed a normalized growth of 1.42 ± 0.16.

On to `CCN(CC)CCOc1ccc(C(=C(Cl)c2ccccc2)c2ccccc2)cc1`, for which the normalized growth came to 1.07 ± 0.023. With `CO/N=C(\C(=O)N[C@@H]1C(=O)N2C(C(=O)O)=C(C[N+]3(C)CCCC3)CS[C@H]12)c1csc(N)n1` the figure was 0.0232 ± 0.0056; with `Nc1nc(Cl)nc2c1ncn2[C@@H]1O[C@H](CO)[C@@H](O)[C@@H]1F`, 1.11 ± 0.025.
